Among the data in PubChem BioAssay AID1779 (Sanford-Burnham Center for Chemical Genomics, 2009) are inhibition values, retold here.

The inhibition is the change of the read-out against control, counted positive when it falls.

Screen size: about 290,000 compounds; about 160 (0.055%) were called active. For the sample, actives were picked, then their nearest neighbours and some compounds at random. Unmarked numbers belong to inactive results. No stated cut-off is given here; in the data, active means inhibition above about 50%; inactive means the rest.

The experiment deals with Tyrosine-protein phosphatase non-receptor type 22 (Homo sapiens) (UniProt Q9Y2R2). The experiment can be described thus: inhibitors of LYP phosphatase, biochemical, fluorescence intensity, uHTS (AID 1779).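 Further: plate controls were vehicle with enzyme for no effect and no enzyme for full effect.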 The following applies: recombinant LYP phosphatase, at 11.5 µM, hits give high values.
Tyrosine-protein phosphatase non-receptor type 22 (Homo sapiens), sequence (Q9Y2R2 whole entry, looked up): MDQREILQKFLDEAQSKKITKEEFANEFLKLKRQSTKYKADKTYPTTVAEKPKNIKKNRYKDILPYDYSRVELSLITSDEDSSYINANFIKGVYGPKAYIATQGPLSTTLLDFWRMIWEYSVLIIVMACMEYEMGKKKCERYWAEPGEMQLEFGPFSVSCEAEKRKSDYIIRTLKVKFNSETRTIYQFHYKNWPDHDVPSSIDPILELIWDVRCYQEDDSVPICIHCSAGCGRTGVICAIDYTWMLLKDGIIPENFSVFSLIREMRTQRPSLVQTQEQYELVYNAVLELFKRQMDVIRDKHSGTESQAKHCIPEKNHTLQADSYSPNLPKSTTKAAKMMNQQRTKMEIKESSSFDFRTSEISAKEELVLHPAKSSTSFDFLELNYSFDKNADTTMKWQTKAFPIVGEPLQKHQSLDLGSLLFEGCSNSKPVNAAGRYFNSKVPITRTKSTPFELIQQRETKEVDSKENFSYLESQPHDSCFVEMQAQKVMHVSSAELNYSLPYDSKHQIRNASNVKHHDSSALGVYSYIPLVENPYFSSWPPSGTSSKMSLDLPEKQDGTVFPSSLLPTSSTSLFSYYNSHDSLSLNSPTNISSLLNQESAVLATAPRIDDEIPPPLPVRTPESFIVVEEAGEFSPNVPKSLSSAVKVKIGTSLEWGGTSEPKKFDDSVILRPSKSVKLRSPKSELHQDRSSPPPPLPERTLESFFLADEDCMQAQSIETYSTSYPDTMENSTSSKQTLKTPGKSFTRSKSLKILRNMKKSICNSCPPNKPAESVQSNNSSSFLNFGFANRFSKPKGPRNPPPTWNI
Turning to `Cc1ccc(C(C(=O)NC2CCCC2)N2CCc3ccccc32)cc1` (configuration not stated), the inhibition was 0.4%.

Turning to `COc1ccc2[nH]c(C)c(CCNC(=S)Nc3cc(C)ccc3C)c2c1`, the inhibition is 83.2% (active). In the case of `O=C(COC(=O)c1cc(-c2cccs2)nn1-c1ccccc1)Nc1ccc(Cl)c([N+](=O)[O-])c1` it was 2%; in that of `O=C(COc1ccc(/C=N/NC(=O)c2ccncc2)cc1)Nc1cccc([N+](=O)[O-])c1`, -3.3%. In the case of `COc1ccccc1NC(=O)CSc1nnc(Cc2cccn2C)n1-c1ccc(F)cc1` it was 1.1%.

In the case of `COC(=O)c1ccc(CSc2nc(-c3ccccc3)cs2)o1`, the inhibition was -2.6%. On to `CS(=O)(=O)N1CCc2cc(C(=O)NC3CC3)ccc21`, for which the inhibition is -10.8%. In the case of `N#CC(C(=O)NC1CCCCC1)=C1CCCCCC1` it was 2.1%; in that of `Cc1ccc(-n2c(=O)c3sccc3n(CC(=O)NCC3CCCO3)c2=O)cc1F` (configuration not stated), 68.5% (active). In the case of `COc1ccc(C2CC(c3cccs3)=NN2C(=O)CSc2nncn2C)cc1OC` (configuration not stated) it was 7.7%. In the case of `O=C(NC1CCCCCC1)C(=O)NC1CCCC1` it was -2.9%; in that of `CS(=O)(=O)c1ccc(Cl)c(S(=O)(=O)NCc2ccccc2)c1`, -8.1%; in that of `COc1ccc(C(=O)N2CCN(C(=O)c3ccncc3)CC2)cc1`, -9.1%.

On to `O=S(=O)(CCCc1ccccc1)c1ncn[nH]1`, for which the inhibition was -3%. With `Cc1cc(/C=N/n2cnnc2)c(O)c([N+](=O)[O-])c1` the figure was -3.1%; with `COc1cc(CC(NC(C)=O)C(=O)NC2CCN(c3nc(C)cc(C)c3C#N)CC2)cc(OC)c1` (configuration not stated), -2.6%; with `COc1ccc(OCC(=O)Nc2ccccc2OC(F)F)cc1`, -1.4%. For the compound `Cc1ccc(OCC(O)CNS(=O)(=O)c2ccccc2C(=O)O)cc1` (configuration not stated), the inhibition was -4.9%. On to `CCOC(=O)C(C(=O)NCC1CCCO1)C1CCCCC1` (configuration not stated), for which the inhibition was -4.2%. In the case of `O=C(CC1C(=O)N(Cc2ccccc2)C(=S)N1CCN1CCOCC1)Nc1ccc(F)cc1` (configuration not stated) it was 74.9% (active); in that of `O=C1OC(c2ccc(Br)cc2)=N/C1=C\c1ccco1`, 63.7% (active). In the case of `COC(=O)C(C(=O)NCC1CCCO1)C1CCCCCC1` (configuration not stated) it was 86.6% (active); in that of `C=CCNc1nc(C(F)(F)F)nc2c1nnn2Cc1ccccc1Cl`, -2.4%; in that of `CCOC(=O)c1ccc(NC(=S)NC(=O)c2nn(CC)cc2Br)cc1`, 1.9%. In the case of `O=C(O)c1ccc(-n2c(=O)c3ccccc3c3ccccc3c2=O)cc1`, the inhibition is -4%. For `COc1cccc(OC)c1C(=O)Nc1cccc(-c2ccc3nncn3n2)c1`, the inhibition was -6.9%. With `CCC(=O)NCCc1cc2ccc(C)c(C)c2[nH]c1=O` the figure was 1.7%; with `Cc1cccc(OCC(=O)Nc2nnn(C)n2)c1C`, -6.4%; with `Cc1cc(Cl)ccc1OCC(=O)OCC(=O)Nc1ccc(F)c([N+](=O)[O-])c1`, 62% (active). With `CC(=O)Nc1ccc(NC(=O)CSc2ccc(C)cc2)cc1` the figure was -2.7%; with `N/C(=N\N=C\c1ccco1)SC1CC(=O)N(c2ccc(C(=O)O)cc2)C1=O` (configuration not stated), 1.7%.

`Cc1ccc(CN(CC(=O)NC(C)(C)C)C(=O)CNC(=O)c2cccs2)cc1`: the inhibition is -5.3%. In the case of `Cc1cc2c(c(SCC(=O)NCc3ccc(Cl)cc3)n1)C(=O)OC2` it was -1.3%. In the case of `O=C(CCc1c[nH]c2ccccc12)OCc1cccc([N+](=O)[O-])c1` it was -6%; in that of `Cc1cccn2c(=O)c3cc(C(=O)NC4CCCCC4)c(=N)n(CCN4CCOCC4)c3nc12`, -35.6%; in that of `Cc1ccc(OCc2cc(C(=O)NC3CCOC3)no2)cc1C` (configuration not stated), -2.1%. Regarding `Cc1c([N+](=O)[O-])cc(C(=O)NCc2ccc(F)cc2)cc1[N+](=O)[O-]`, the inhibition is -4.5%. Turning to `Cn1c(N)c(C(=O)COC(=O)CCc2ccccc2)c(=O)n(C)c1=O`, the inhibition was -4.8%. In the case of `CN(C)S(=O)(=O)N1CCN(S(=O)(=O)c2ccc3ccccc3c2)CC1` it was 71.6% (active); in that of `O=C(NC(=S)Nc1ccc(S(=O)(=O)Nc2nccs2)cc1)C1CC1`, 1%. In the case of `Cc1ccc(NC(=O)c2cccc3ccccc23)cc1` it was -8.7%; in that of `CC(=O)CCn1cnc([N+](=O)[O-])n1`, -3.7%. In the case of `c1ccc(-c2nc(-c3ccccn3)nc(-c3ccccn3)n2)nc1` it was -4%. In the case of `Cc1ccc(OCC(=O)N/N=C\c2ccco2)c(C)c1`, the inhibition is 51.3% (active). In the case of `Brc1cccc(C2Nc3cccc4cccc(c34)N2)c1` it was -6.2%; in that of `COCCn1nnnc1C(c1cccc(C(F)(F)F)c1)N1CCOCC1` (configuration not stated), -7%; in that of `COc1cccc(/C=N/NC(=O)c2cc3cc([N+](=O)[O-])ccc3s2)c1O`, 73.6% (active). Consider `CC(=O)c1cccc(NC(=O)NC(C)c2ccc3c(c2)OCO3)c1` (configuration not stated), for which the inhibition was -12.5%. In the case of `CN(C)CCCN1C(=O)CSC1c1ccccc1` (configuration not stated) it was -5.4%; in that of `COc1cc(OC)cc(C(=O)NCCN2C(=O)S/C(=C\c3cccs3)C2=O)c1`, 0.8%.

`CCOC(=O)C1=C(C)NC(=S)NC1c1ccc(-c2cccc(Cl)c2C)o1` (configuration not stated): the inhibition is 8.2%. With `S=C(NCc1ccc(Cl)cc1Cl)NC1CCCCC1` the figure was 68.1% (active); with `COc1cc(N(C)C)c([N+](=O)[O-])cc1C(=O)NC(C)CNc1ccc([N+](=O)[O-])cc1Cl` (configuration not stated), -7.4%; with `CSc1ccccc1NC(=O)CSc1nnc(Cc2ccccc2)o1`, -12.7%.

Consider `O=C(CCN1C(=O)C2CC=C(Cl)CC2C1=O)NCc1ccccc1` (configuration not stated), for which the inhibition was -1.9%. As for `COc1c(C)cc(C(=O)C2CCCN(C(=O)c3csc(C)n3)C2)cc1C` (configuration not stated), the inhibition is -11.3%.

Consider `CCOC(=O)c1c(-c2cccc3ccccc23)csc1NC(=O)C1C2CCC(O2)C1C(=O)O` (configuration not stated), for which the inhibition is 4.2%. With `CN1CCN(S(=O)(=O)c2cccc(C(=O)NCCOc3ccccc3F)c2)CC1` the figure was -15.4%.

On to `O=C(NC1CCN(Cc2ccccc2)CC1)C1CCCN(c2nnc(-n3cccc3)s2)C1` (configuration not stated), for which the inhibition was -1.4%. `CC(=O)NS(=O)(=O)c1ccc(NC(=O)C2C3C=CC(C3)C2C(=O)O)cc1` (configuration not stated): the inhibition was 59.6% (active).

For `Cc1cc2oc(=O)cc(CN(C)Cc3ccccc3F)c2cc1Cl`, the inhibition is -0.7%. In the case of `O=C(O)C1Nc2c(O)cccc2C2C=CCC12` (configuration not stated) it was 52% (active); in that of `O=C(Nc1ccc2nc(-c3ccco3)c(-c3ccco3)nc2c1)N1CCCCCC1`, 17.4%; in that of `COc1ccc(C2=NN(C(=O)CCC(=O)O)C(c3ccc(OC)c(OC)c3)C2)cc1` (configuration not stated), -7.5%.

Turning to `c1ccc2c(c1)NC1(CCCC1)n1c-2nc2ccccc21`, the inhibition is -16.8%.

On to `Cc1ccccc1NS(=O)(=O)c1cc(S(C)(=O)=O)ccc1Cl`, for which the inhibition is -0.4%. With `CC(C)CNC(=O)C1CCCN(C(=O)NCc2ccccc2)C1` (configuration not stated) the figure was -8.2%. In the case of `CCOC(=O)c1cnc2c(Cl)c(Cl)ccc2c1NCCN1CCOCC1` it was 59.4% (active); in that of `CC(=O)N1c2c(cc(Br)cc2S(=O)(=O)N2CCCCC2)CC1C` (configuration not stated), -0.1%; in that of `COc1cc2c(C(=O)Nc3ccccc3F)cn(C)c(=O)c2cc1OC`, -10.5%.

`CC(C)n1c(C(=O)OCC(=O)NCc2ccc3c(c2)OCO3)cc2sccc21`: the inhibition was -13%. In the case of `O=C(c1c(F)cccc1F)N1CCC(O)(c2cccnc2)CC1` it was -8.4%. On to `CC/C(=N\O)c1c(O)c2c(n(-c3ccccc3)c1=O)CCCC2`, for which the inhibition was 3.9%.

On to `O=c1c(-c2ccccc2)c(O)c2c(n1-c1ccccc1)CCCC2`, for which the inhibition was 66.2% (active). Take `CC(=O)Nc1ccc(S(=O)(=O)N2CCC(NC(=O)C(Cc3ccc(C)cc3)NC(C)=O)CC2)cc1` (configuration not stated): the inhibition was -16%. With `CC(=O)NNc1ncnc2c1cnn2-c1ccccc1` the figure was 1.3%; with `CCOC(=O)COc1c(/C=N\O)cc(Cl)cc1OC`, -4.2%. Take `COC(=O)N/N=C(\C)c1ccccc1OC(F)F`: the inhibition is -1.7%.

Take `O=C(Nc1c(F)cccc1F)c1ccc2c(c1)CCN2S(=O)(=O)c1ccccc1`: the inhibition is -8.4%. In the case of `CNc1nc(N)nc(-c2cc(Cl)ccc2OC)n1` it was -4%; in that of `CCC(C)NCCOCCOc1ccc(Cl)c2ccccc12` (configuration not stated), 1.1%. Turning to `Cc1cc(=O)n2c(n1)NC(Nc1cccc(C)c1C)=NC2c1ccc(F)cc1` (configuration not stated), the inhibition was -3.8%. With `Brc1cc2c(cc1CN1CCc3ccccc3C1)OCO2` the figure was -4.6%.

In the case of `COC(=O)c1ccc2c(c1)NC(=O)C(N1CCCCC1)S2` (configuration not stated), the inhibition is 1%. With `Cc1cc(NC(=O)COC(=O)COc2ccc(Cl)cc2C)c([N+](=O)[O-])cc1C`, the inhibition was 5.9%. With `Cc1c(C(=O)O)sc2nc(/C=C/c3cccc(F)c3)[nH]c(=O)c12` the figure was -4.3%. With `CS(=O)(=O)N(CC(=O)Nc1ccccc1Br)Cc1ccccc1` the figure was -4.5%; with `CC[C@H](C)[C@H](NC(N)=O)C(=O)OCC(=O)NCc1ccc(Cl)cc1`, -4.9%; with `CCOc1ccccc1-c1cc(C(=O)N/N=C/c2ccc(O)c(OC)c2)c2ccccc2n1`, 64.5% (active). With `O=C(c1cccs1)N1CCCC1` the figure was -12%; with `COc1ccccc1N1CCN(C(=O)C2CCN(C(=O)c3ccccc3C)CC2)CC1`, -10.9%; with `O=C1C2C(C(=O)N1/N=C/c1cc([N+](=O)[O-])ccc1O)C1C=CC2C12CC2` (configuration not stated), 0.1%. As to `CCC1CCCCN1CCCNC(=O)c1ccc(CS(=O)(=O)Cc2ccccc2F)o1` (configuration not stated), the inhibition is 56.2% (active).

On to `COc1cc2c(cc1OC)C(C(=O)N1CCCC1)C(c1ccccc1F)N(C)C2=O` (configuration not stated), for which the inhibition is -2.7%.

`O=C(NC(=S)Nc1ccccc1C(=O)O)c1ccc(-c2ccc(Br)cc2)o1`: the inhibition is 1.2%. With `COc1ccc(Cn2c3nc4ccccc4nc3c3c(=O)n(Cc4ccco4)c(C)nc32)cc1` the figure was 55.8% (active); with `Cc1cccc(NC(=O)c2ccc(OC3CSC3)cc2)c1`, -5%.
